{"source": "PubChem BioAssay (NCATS)", "note": "Records with an inconclusive call do not appear. Active and inactive are the calls of the source. Calls come from the whole dose curve; as a rule, active = well fitted cell-killing curve with a large enough effect; inconclusive = small, poorly fitted or top-dose-only effect, or effect the other way; inactive = flat fitted curve, though single readings scatter. % is set by controls: 0 for no effect and ±100 for the full control effect."}
{"tested_on": "C33A", "test": "Primary qHTS to identify gynecologic anti-cancer compounds using libraries of approved drugs and bioactive compounds (AID 1345084); note: nearly all actives have a fitted effect of over 55% in size", "details": "Gynecologic cancer cell panel viability, ATPlite luminescence, 48 h; series mostly up to 57.5 µM; activity change, negative = cytotoxicity: at the top concentration", "summary_of_the_method": "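Cell viability after 48 h drug treatment, ATPlite luminescence readout; five doses.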"}
{"smiles": "COc1cccc(Cn2ncc3c4sc(S(C)=O)cc4n(C)c3c2=O)c1", "note": "(stereo unspecified)", "activity change, negative = cytotoxicity": "7.58% (inactive)"}
{"smiles": "CC(C)CC(=O)O[C@@H]1O[C@H](CO)[C@@H](O[C@H]2O[C@H](C)[C@@H](N[C@H]3C=C(CO)[C@@H](O[C@H]4O[C@H](CO)[C@@H](O[C@H]5O[C@H](CO)[C@@H](O[C@H]6O[C@H](CO)[C@@H](O)[C@H](O)[C@H]6O)[C@H](O)[C@H]5O)[C@H](O)[C@H]4O)[C@H](O)[C@H]3O)[C@H](O)[C@H]2O)[C@H](O)[C@H]1O", "activity change, negative = cytotoxicity": "5.03% [at 11.6 µM] (inactive)"}
{"smiles": "COc1ccc(C2COc3cc(O)ccc3C2)c(O)c1OC", "note": "(stereo unspecified)", "activity change, negative = cytotoxicity": "-0.166% (inactive)"}
{"smiles": "CCN1CCN(C(=O)N[C@@H](C(=O)N[C@@H]2C(=O)N3[C@@H]2SC(C)(C)[C@@H]3C(=O)O)c2ccccc2)C(=O)C1=O", "activity change, negative = cytotoxicity": "-2.29% (inactive)"}
{"smiles": "COc1ccc(/C=C/C(N)=O)cc1OC", "activity change, negative = cytotoxicity": "6.36% (inactive)"}
{"smiles": "N[C@@H](CC(=O)Nc1ccc(Oc2cc(F)c(F)cc2Br)cc1)C(=O)O", "activity change, negative = cytotoxicity": "12.8% (inactive)"}
{"smiles": "COc1cc(O)cc2c1C(=O)OC(C)C2", "note": "(stereo unspecified)", "activity change, negative = cytotoxicity": "-11% (inactive)"}
{"smiles": "COc1cc(/C=C/C(=O)O[C@@H]2C[C@](O)(C(=O)O)C[C@@H](O)[C@H]2O)ccc1O", "activity change, negative = cytotoxicity": "-2.34% [at 38.5 µM] (inactive)"}
{"smiles": "Cc1cn(C[C@H](N)C(=O)O)c(=O)n(Cc2ccsc2C(=O)O)c1=O", "activity change, negative = cytotoxicity": "-0.412% (inactive)"}
{"smiles": "CC(O)C1CCC2C3CCC4CC(OC5OC(C(=O)O)C(O)C(O)C5O)CCC4(C)C3CCC12C", "note": "(stereo unspecified)", "activity change, negative = cytotoxicity": "1.81% (inactive)"}
{"smiles": "C/C=C1/[C@H](O[C@@H]2O[C@H](CO)[C@@H](O)[C@H](O)[C@H]2O)OC=C2C(=O)O[C@@H]3C[C@@H](C(C)CO)[C@H](COC(=O)C[C@H]21)[C@H]3C", "note": "(stereo partly specified)", "activity change, negative = cytotoxicity": "12.8% [at 25.3 µM] (inactive)"}
{"smiles": "COc1ccc(NC(=O)c2ccc(-c3ccc(C(N)=O)cc3C)cc2)cc1N1CCN(C)CC1", "activity change, negative = cytotoxicity": "2.24% (inactive)"}
{"smiles": "Cc1cccc(-c2nn3c(c2-c2ccnc4ccc(C(N)=O)cc24)CCC3)n1", "activity change, negative = cytotoxicity": "18.6% (inactive)"}
{"smiles": "CC1(C)CC[C@]2(C(=O)OC3OC(CO)C(O)C(O)C3O)CC[C@]3(C)C(=CCC4[C@@]5(C)C[C@@H](O)[C@H](OC6OC(C(=O)O)C(O)C(O)C6O)C(C)(C)C5CC[C@]43C)[C@@H]2C1", "note": "(stereo partly specified)", "activity change, negative = cytotoxicity": "5.49% [at 11.6 µM] (inactive)"}
{"smiles": "O=C(NCC(=O)N1CCCC1)Nc1ccc2ccccc2c1", "activity change, negative = cytotoxicity": "7.65% (inactive)"}
{"smiles": "O=C(c1c2ccccc2cc2ccccc12)N1CCC(N2CCC[C@@H](C(=O)N3CCOCC3)C2)CC1", "activity change, negative = cytotoxicity": "11.7% (inactive)"}
{"smiles": "CC(C)c1ccc2c(c1)C(O)CC1C(C)(CO)CCCC21C", "note": "(stereo unspecified)", "activity change, negative = cytotoxicity": "7.62% (inactive)"}
{"smiles": "C=CCc1cc(OC)c(OC(C)C(O)c2ccc(O)c(OC)c2)c(OC)c1", "note": "(stereo unspecified)", "activity change, negative = cytotoxicity": "-5.02% [at 38.5 µM] (inactive)"}
{"smiles": "COc1cc(O)cc(O[C@@H]2O[C@H](CO)[C@@H](O[C@@H]3OC[C@](O)(CO)[C@H]3O)[C@H](O)[C@H]2O)c1OC", "activity change, negative = cytotoxicity": "-4.2% [at 25.3 µM] (inactive)"}
{"smiles": "CC1(C)COC(=O)[C@@H]1O[C@@H]1O[C@H](CO)[C@@H](O)[C@H](O)[C@H]1O", "activity change, negative = cytotoxicity": "13.6% (inactive)"}
{"smiles": "C[C@@H]1O[C@@H](O[C@H]2[C@@H]3C=CO[C@@H](O[C@@H]4O[C@H](CO)[C@@H](O)[C@H](O)[C@H]4O)[C@@H]3[C@@]3(CO)O[C@@H]23)[C@H](O)[C@H](O)[C@H]1OC(=O)/C=C/c1ccc(O)cc1", "activity change, negative = cytotoxicity": "-2.95% [at 25.3 µM] (inactive)"}
{"smiles": "Cc1c(NC(=O)N2CCOCC2)ccc2c1c1ccccc1n2C(C)C", "activity change, negative = cytotoxicity": "5.34% (inactive)"}
{"smiles": "COC(=O)C1=COC(OC2OC(CO)C(O)C(O)C2O)C2C(COC(=O)/C=C/c3ccc(O)c(O)c3)C(O)C(O)C12", "note": "(stereo unspecified)", "activity change, negative = cytotoxicity": "2.78% [at 25.3 µM] (inactive)"}
{"smiles": "O=C(OC[C@H]1O[C@H](O[C@]2(CO)O[C@H](CO)[C@@H](O)[C@@H]2O)[C@H](O)[C@@H](O)[C@@H]1O)c1ccc(O)cc1", "activity change, negative = cytotoxicity": "-19% [at 25.3 µM] (inactive)"}
{"smiles": "C=CC(C)(O)C1CC2C3(C)CCCC(C)(C)C3C(O)C(O)C2(C)O1", "note": "(stereo unspecified)", "activity change, negative = cytotoxicity": "14.6% [at 38.5 µM] (inactive)"}
{"smiles": "CC1CC(=O)[C@]2(O)C(C(=O)OCCc3ccc(O)c(O)c3)=CO[C@@H](O[C@@H]3O[C@H](CO)[C@@H](O)[C@H](O)[C@H]3O)[C@H]12", "note": "(stereo partly specified)", "activity change, negative = cytotoxicity": "1.91% [at 25.3 µM] (inactive)"}
{"smiles": "COc1cc(O)cc2c1C(=O)OC(C)CCCCCCC2", "note": "(stereo unspecified)", "activity change, negative = cytotoxicity": "-8.27% (inactive)"}
{"smiles": "C=C(C)[C@H]1CC[C@]2(C(=O)O)CC[C@]3(C)C(CCC4[C@@]5(C)CCC(=O)C(C)(C)C5CC[C@]43C)C12", "note": "(stereo partly specified)", "activity change, negative = cytotoxicity": "-19.3% [at 25.3 µM] (inactive)"}
{"smiles": "OCC1OC(Oc2cc(O)cc(/C=C/c3ccc(OC4OC(CO)C(O)C(O)C4O)cc3O)c2)C(O)C(O)C1O", "note": "(stereo unspecified)", "activity change, negative = cytotoxicity": "-0.101% [at 25.3 µM] (inactive)"}
{"smiles": "CC(C)[C@](O)(c1ccc2cc(OC(F)F)c(OC(F)F)cc2c1)c1cn[nH]n1", "activity change, negative = cytotoxicity": "12.4% (inactive)"}
{"smiles": "C/C=C1/[C@H](O[C@@H]2O[C@H](CO)[C@@H](O)[C@H](O)[C@H]2O)OC=C(C(=O)OC)[C@H]1CC(=O)OCCc1ccc(OC(=O)C[C@@H]2C(C(=O)OC)=CO[C@@H](O[C@@H]3O[C@H](CO)[C@@H](O)[C@H](O)[C@H]3O)/C2=C/C)cc1", "activity change, negative = cytotoxicity": "3.14% [at 11.6 µM] (inactive)"}
